Data as given in PubChem BioAssay (NCATS).
Values joined by “and” are separate entries in the source; they are usually repeats but may differ in a detail not shown here. Identical values can stand only once. Records with an inconclusive call do not appear. Values without a mark were called inactive. Active and inactive are the calls of the source. Calls come from the whole dose curve; as a rule, active = well fitted curve in either direction with a large enough effect (not every such curve was filed as active); inconclusive = small, poorly fitted or top-dose-only effect, or another doubt; inactive = flat fitted curve, though single readings scatter.

Experiment: NFAT Signaling Pathway (AID 444)
Conditions: Jurkat NFAT-bla M1, carbachol, beta-lactamase ratio, 5 h; at 7.69 µM (top of the series)
From the text: NCGC Assay Overview: The nuclear factor of activated T cells (NFAT) family of transcription factors has been found primarily in most immune system cells and some other non-immune cells. NFAT plays the immunomodulatory role, primarily in T-cell activation and differentiation. NFAT target genes are also involved in the regulation of apoptosis and differentiation in non-immune cell types. The NFAT sequence was engineered to the upstream of the ?-lactamase reporter gene and transfected into Jurkat cells with co-transfection of muscarinic receptor1 [provided by Invitrogen Corp]. When an extracellular stimulus, such as carbachol, binds to the GPCR M1 receptor, it stimulates a signaling cascade that activates NFAT response element and ?-lactamase expression by phosphorylating the NFAT binding protein. This cell based ?-lactamase reporter gene assay can accurately monitor any changes occurring along the NFAT pathway, and can be used for screening small molecule inhibitor or activator upon activation by carbachol EC50 concentration. A small molecular library were screened in a titration series resulting in AC50s (can be either IC50s or EC50s).
NCGC Assay Protocol Summary: The cells were prepared in RPMI 1640 medium containing 0.1% dialyzed FBS and 25 mM HEPES at 1.6 x 10^6cell/ml. The assay was performed in 1536-well plate format as follows: 5 ul of cell preparation 23 nl of compounds 1ul of carbachol (final concentration 1 uM) Briefly centrifuge the plates and incubate at 37 °C for 5 hours 1 ul of CCF4 dye mixture Incubate the plates at RT for 1 hour Read the plate in EnVision plate reader (Ex= 405nm, and Em1=460nm and Em2=530nm). The %Activity was determined from the ratio of 460nm/530nm. Data normalization and AC50 calculations were accomplished using GeneData software.
% is set by controls: 0 for no effect and ±100 for the full control effect.

| Structure (SMILES) | activity change, negative = inhibition |
| --- | --- |
| NS(=O)(=O)c1ccc(C(=O)O)cc1 | 7.39% |

Same assay, conditions: Jurkat NFAT-bla M1, carbachol, beta-lactamase ratio, 5 h; at 17.2 µM (top of the series)

| Structure (SMILES) | activity change, negative = inhibition |
| --- | --- |
| CN1C(C)(C)CCCC1(C)C | -4.12% |
| NS(=O)(=O)c1ccc(C(=O)O)cc1 | 8.44% |

Same assay, conditions: Jurkat NFAT-bla M1, carbachol, beta-lactamase ratio, 5 h; at 17.2 µM (top of the series) unless noted

| Structure (SMILES) | activity change, negative = inhibition |
| --- | --- |
| O=C(O)CCCc1ccccc1 | 20.3% |
| Nc1ccc(S(=O)(=O)c2ccc(N)cc2)cc1 | -0.066% and 13.8% |
| COc1ccc(NS(=O)(=O)c2ccc(N)cc2)nn1 | -4.78% and 5.22% |
| Cn1c([N+](=O)[O-])cnc1COC(N)=O | -6.16% and -23.1% |
| Cc1c(NC(C)C)c(=O)n(-c2ccccc2)n1C | -8.51% |
| O=C(O)c1ccccc1OP(=O)(O)O | -20.2% |
| NC(N)=NCCN1CCCCCCC1 | -13.3% |
| CC(=O)[C@@]1(O)CC[C@H]2[C@@H]3C[C@H](C)C4=CC(=O)C=C[C@]4(C)[C@@]3(F)[C@@H](O)C[C@@]21C | 9.08% |
| O=C(O)COC(=O)Cc1ccccc1Nc1c(Cl)cccc1Cl | -7.48% |
| Cc1ncc(CO)c(CN)c1O | -0.448% [at 7.69 µM] |
| CC(C)=CCC/C(C)=C/CO | 4.14% [at 7.69 µM] |
| CC1CCc2cc(F)cc3c(=O)c(C(=O)O)cn1c23 (stereo not given) | 13.1% |
| C[C@@H]1CCC[C@H](C)N1 | -5.56% |
| CCc1cccc(CC)c1NC(=O)CN(CC(=O)O)CC(=O)O | -2.21% |
| CC(=O)N[C@@H](CC(C)C)C(=O)O | 1.74% |
| CCCCC1(COC(=O)CCC(=O)O)C(=O)N(c2ccccc2)N(c2ccccc2)C1=O | 11.7% |
| CCOC(=O)[C@H](CCc1ccccc1)N[C@@H](C)C(=O)N1CCC[C@H]1C(=O)O | 0.851% |
| CC(=O)SC[C@@H](Cc1ccccc1)C(=O)NCC(=O)OCc1ccccc1 | -12% |

| Structure (SMILES) | activity change, negative = inhibition |
| --- | --- |
| CCS(=O)(=O)CCn1c([N+](=O)[O-])cnc1C | -9.1% and -28.6% |
| O=C(O)c1ccccc1C(=O)Nc1ccc(S(=O)(=O)Nc2nccs2)cc1 | 11.2% |
| CCCCOC(=O)c1ccc(N)cc1 | -8.04% |
| Cc1c(NC(=O)c2cccnc2)c(=O)n(-c2ccccc2)n1C | -13.6% |
| Cc1cc(C)nc(NS(=O)(=O)c2ccc(N)cc2)n1 | -2.6% |
| CN/C(=C\[N+](=O)[O-])NCCSCc1csc(CN(C)C)n1 | -2.1% |
| NC(N)=NS(=O)(=O)c1ccc(N)cc1 | -6.04% and -19.4% |
| NC(=O)CC[C@@H](N)C(=O)O | 0.712% [at 38 µM] |
| Cc1cccc(Nc2ccccc2C(=O)O)c1C | -4.97% |
| CCN(CC)CCOC(=O)C(c1ccccc1)c1ccccc1 | -79.3% (active) |
| CN1CCCN=C1COC(=O)C(O)(c1ccccc1)C1CCCCC1 (stereo not given) | -84.1% (active) |
| Cc1cc(NC(=O)C2=C(O)c3ccccc3S(=O)(=O)N2C)no1 | -5.7% and 4.09% |
| OC(CCN1CCCC1)(c1ccccc1)C1CCCCC1 (stereo not given) | -89.4% (active) |
| Cc1c(N(C)C)c(=O)n(-c2ccccc2)n1C | -3.81% |
| COc1ccc2cc(CCC(C)=O)ccc2c1 | -1.6% |
| CC(=O)NS(=O)(=O)c1ccc(N)cc1 | -1.44% and -25.8% |
| O=C(Cn1ccnc1[N+](=O)[O-])NCCO | -5.19% |
| NS(=O)(=O)c1cc2c(cc1C(F)(F)F)NCNS2(=O)=O | -1.33% and 8.85% |

Same assay, conditions: Jurkat NFAT-bla M1, carbachol, beta-lactamase ratio, 5 h; at 38 µM (top of the series)

| Structure (SMILES) | activity change, negative = inhibition |
| --- | --- |
| CN1C(C)(C)CCCC1(C)C | 7.41% |
